Screening results deposited in PubChem BioAssay by National Center for Advancing Translational Sciences (NCATS).
A selection: hits, their analogues and other compounds. The true share with any hit is near 10%.
SW480 rereplic: inducers of DNA re-replication in SW480 colon cancer cells | SW480 DNA re-replication, Hoechst DNA content imaging, 48 h | Potency, µM (series often up to 46.1 µM), most hits filed as activators | hit rate 1.8% among 340,000 | AID 624297; further: nearly all actives have a fitted effect of over 55% in size
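Readout is total intensity of Hoechst-stained nuclei, excited at 405 nm and collected at 500-530 nm. Compound treatment lasted 48 hr at 37 C in 5% CO2 before staining.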
ELG1 DNA repair: inhibitors of ELG1-dependent DNA repair in HEK293T cells; HEK293T ELG1-luciferase reporter, luminescence, 16 h; DNA damage induced by 5-fluorouridine; Potency, µM (top dose mostly 46.1 µM), usual class: inhibitors; hit rate 2.3% among 330,000; AID 504467; further: nearly all actives have a fitted effect of over 55% in size
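Quantitative HTS, concentration-response format. 2,000 cells/well co-treated with 5-fluorouridine and compound, 16 hr in 5% CO2 at 37 °C; ONE-Glo luminescence read after 30 min.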
RORgamma inh: blocks mouse ROR gamma transcriptional activity; P51450; Drosophila S2 Gal4-RORgamma UAS-luciferase reporter, 20 h; Potency, µM (doses to about 53.6 µM), actives largely listed as inhibitors; hit rate 5.4% among 310,000; AID 2551; further: nearly all actives have a fitted effect of over 60% in size
Target sequence (P51450 whole entry, looked up, the tested form may be a part): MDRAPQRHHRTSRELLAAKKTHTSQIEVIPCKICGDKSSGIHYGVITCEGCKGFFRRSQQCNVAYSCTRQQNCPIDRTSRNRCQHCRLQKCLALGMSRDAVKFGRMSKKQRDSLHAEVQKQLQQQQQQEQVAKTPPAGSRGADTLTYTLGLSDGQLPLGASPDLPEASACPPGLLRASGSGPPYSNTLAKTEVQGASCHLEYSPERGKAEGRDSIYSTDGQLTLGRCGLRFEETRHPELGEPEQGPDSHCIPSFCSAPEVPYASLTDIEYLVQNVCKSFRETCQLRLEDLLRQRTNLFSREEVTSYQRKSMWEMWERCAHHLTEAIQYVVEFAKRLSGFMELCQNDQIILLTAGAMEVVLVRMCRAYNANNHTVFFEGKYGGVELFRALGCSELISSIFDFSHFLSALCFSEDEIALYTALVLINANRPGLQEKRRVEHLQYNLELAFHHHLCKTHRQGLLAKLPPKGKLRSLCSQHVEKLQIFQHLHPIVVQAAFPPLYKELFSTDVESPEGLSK
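Compounds are pin-transferred onto Drosophila Schneider cells expressing a copper-inducible Gal4–ROR gamma transactivation domain fusion. After 1 hr, copper sulfate is added to 700 uM final; luciferase is read 20 hr later.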
MCF10A rereplic: inducers of DNA re-replication in MCF 10A breast cells | MCF 10A DNA re-replication, Hoechst nuclear intensity, 48 h | hit rate 2.9% among 350,000 | Potency, µM (titrated, usually from 46.1 µM), usual class: activators; further: nearly all actives have a fitted effect of over 50% in size
Gal4-VP16 FLuc: inhibits Gal4-VP16 luciferase reporter, ROR gamma counter-screen | Drosophila S2 Gal4-VP16 UAS-luciferase, luminescence, 20 h | Potency, µM (titrated, usually from 53.6 µM), most hits filed as inhibitors | hit rate 3.5% among 310,000 | AID 2546;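 further: Gal4-VP16 expression switched on by copper sulfate through the metallothionein promoter; nearly all actives have a fitted effect of over 50% in size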
Of the large screens only hits and unclear results are named; the others gave an inactive call. The call rests on the fitted dose curve; in most records, active means well fitted curve in the direction sought with a large enough effect; inconclusive means small, poorly fitted or top-dose-only effect, or another doubt; inactive means no such curve, though single readings can be large; an effect the other way counts as inactive or inconclusive.

COc1ccc(C(=O)CC(=O)C(=O)Nc2ccc([N+](=O)[O-])cc2C)cc1	RORgamma inh 5.6µM, Gal4-VP16 FLuc 11µM
COc1ccc(-n2nnnc2S(=O)(=O)Cc2ccc(C(=O)O)cc2)cc1	SW480 rereplic 7.31µM, ELG1 DNA repair inconclusive, MCF10A rereplic 16.4µM
COc1ccc(N(C(=O)c2ccccc2C)S(=O)(=O)c2cccs2)cc1	SW480 rereplic 2.59µM, MCF10A rereplic 1.16µM
CC(/C=N/NC(=O)c1cc(-c2ccncc2)nc2ccccc12)=C\c1ccco1	SW480 rereplic 0.92µM, ELG1 DNA repair inconclusive, MCF10A rereplic inconclusive
CN(C(=O)CSc1nc2ccc(Cl)cc2[nH]1)C1CCS(=O)(=O)C1 (centres undefined)	none (no result: RORgamma inh, Gal4-VP16 FLuc)
C/C(=N\NC(=S)NCc1ccccc1)c1cccs1	SW480 rereplic inconclusive, RORgamma inh 0.45µM, MCF10A rereplic inconclusive, Gal4-VP16 FLuc 2µM
Cc1ccc(NNC(=S)Nc2ccc(C(C)C)cc2)c(C)c1	RORgamma inh 11µM, MCF10A rereplic 7.3µM, Gal4-VP16 FLuc inconclusive
N#Cc1cnc(Nc2ccc(F)cc2)nc1N	ELG1 DNA repair inconclusive
CC(C(=O)c1c[nH]c(C(=O)N=CN(C)C)c1)c1ncc(C(F)(F)F)cc1Cl (centres undefined)	none
CCOc1ccc(CNC(=O)Cn2nc(C)c3c(C)n(-c4ccc(C)cc4)nc3c2=O)cc1	none
O=P1(NC2CCCC2)OCC2(CO1)COP(=O)(NC1CCCC1)OC2 (centres undefined)	none (no result: ELG1 DNA repair, RORgamma inh, Gal4-VP16 FLuc)
COc1ccccc1OCCNC(=O)c1ccc(NC(=O)CC2SC(N3CCCC3)=NC2=O)cc1 (centres undefined)	none (no result: ELG1 DNA repair, RORgamma inh, Gal4-VP16 FLuc)
CCC(Oc1ccccc1)C(=O)NCCCN1CCOCC1 (centres undefined)	none
NNC(=O)c1cc(-c2ccc(O)cc2)nc2ccc(Br)cc12	RORgamma inh 13µM, MCF10A rereplic inconclusive, Gal4-VP16 FLuc inconclusive
CC(C)c1ccccc1OCCNC(=S)NC(=O)c1cccnc1	ELG1 DNA repair inconclusive, RORgamma inh 3.5µM, MCF10A rereplic inconclusive, Gal4-VP16 FLuc inconclusive
CC(Oc1ccccc1Br)C(=O)N1CCc2ccccc21 (centres undefined)	ELG1 DNA repair inconclusive, RORgamma inh 14.1µM
Cc1cc(C)n(-c2cccc(F)n2)n1	none
CCOC(=O)Cn1c(=O)oc2cc(S(=O)(=O)NCCc3ccc(C)cc3)ccc21	RORgamma inh inconclusive, Gal4-VP16 FLuc inconclusive
Cn1c(SCC(=O)N/N=C/c2ccco2)nc2ccccc21	none
C[C@@H]1CC=C[C@H]2[C@H]1C(=O)N(Cc1ccccc1)[C@H]2c1cccc([N+](=O)[O-])c1	none
Cc1ccc2c(c1)sc1nc(=O)ccn12	none
CCCn1nnc(NC(=S)NC(=O)C(C)(C)C)n1	ELG1 DNA repair inconclusive, RORgamma inh 3.55µM, Gal4-VP16 FLuc 8.91µM
CCOc1ccccc1NC(=O)COC(=O)c1c(CC)noc1C	none (no result: RORgamma inh, Gal4-VP16 FLuc)
Cc1[nH]c2c(ccc3cccnc32)c1C	ELG1 DNA repair 15µM
CCCCN1C(=O)C2Cc3c([nH]c4ccccc34)CN2C1=S (centres undefined)	ELG1 DNA repair inconclusive, RORgamma inh inconclusive, MCF10A rereplic inconclusive, Gal4-VP16 FLuc inconclusive
Cc1nnc(NC(=O)c2cc3ccccc3o2)s1	ELG1 DNA repair inconclusive, RORgamma inh inconclusive, MCF10A rereplic inconclusive
NC(=O)CC(NC(=O)Cc1ccc(Cl)cc1)c1ccc(NCc2ccccc2)c([N+](=O)[O-])c1 (centres undefined)	none
c1ccc(-c2csc3ncnc(NCC4COc5ccccc5O4)c23)cc1 (centres undefined)	ELG1 DNA repair inconclusive, RORgamma inh 7.1µM, MCF10A rereplic 26µM, Gal4-VP16 FLuc 0.89µM
Cc1c(C(=O)NC(=S)Nc2ccc(N3CCOCC3)cc2)cccc1[N+](=O)[O-]	RORgamma inh 8.9µM
S=C(Nc1ccccc1)Nc1ccc(Br)cn1	RORgamma inh 0.89µM, Gal4-VP16 FLuc 5.6µM
S=c1[nH]nc(COc2cccc3ccccc23)n1Cc1ccccc1	RORgamma inh 3.2µM, MCF10A rereplic inconclusive, Gal4-VP16 FLuc inconclusive
CCC1=Nc2cc(C(=O)NCCN3CCOCC3)ccc2Sc2ccc(Br)cc21	none
CCn1cc(C(=O)N[C@@H](CC(C)C)C(=O)NCCCn2ccnc2)c(=O)c2cc3c(cc21)OCO3	SW480 rereplic 13µM
COc1ccccc1N1CCN(CC(O)c2c(C)[nH]c3ccccc23)CC1 (centres undefined)	SW480 rereplic inconclusive, MCF10A rereplic 18.4µM
COc1ccc(NC(=O)Nc2nc(C)cc(C)n2)c(OC)c1	ELG1 DNA repair inconclusive
CC(C)CNC(=O)COC(=O)CCC(=O)c1cccs1	none
CC1=C(CC/C(C)=N/NC(N)=S)C(C)(C)CCC1	SW480 rereplic 11µM, ELG1 DNA repair inconclusive, RORgamma inh 1.8µM, MCF10A rereplic 13µM, Gal4-VP16 FLuc 2.8µM
O=C(Nc1cc(Cl)cc(Cl)c1)C(c1ccccc1)N1CCCCC1 (centres undefined)	none
COc1ccc(C)cc1NC(=O)NNC(=O)c1cc2ccccc2cc1O	none
Cc1ccc(C)c(C(=O)COC(=O)Cn2c(C)csc2=O)c1	none
CCCCc1ccccc1NC(=S)NC1CCCC1	SW480 rereplic inconclusive, RORgamma inh 3.16µM, Gal4-VP16 FLuc 4.47µM
CCOC(=O)CCCNC(=O)CN1C(=O)NC(c2ccccc2)(c2ccccc2)C1=O	none
COc1ccc(CN(C)C(=O)CCN(c2ccccc2)S(=O)(=O)c2ccc(C)cc2)c(OC)c1	SW480 rereplic inconclusive, ELG1 DNA repair inconclusive (no result: RORgamma inh, Gal4-VP16 FLuc)
O=c1cc(CSc2ccccc2)[nH]c2ccccc12	ELG1 DNA repair 11.6µM, RORgamma inh inconclusive
O=C(O)c1ccc2c(c1)SC1=NS(=O)(=O)CCN12	none
CCn1cc(-c2cc(C(=O)O)c3ccccc3n2)cn1	RORgamma inh 5.6µM, Gal4-VP16 FLuc inconclusive
CCOC(=O)[C@H]1[C@H]2COc3ccc(C)cc3[C@@H]2N2C(=O)c3ccccc3NC(=O)[C@@]12C	none (no result: RORgamma inh, Gal4-VP16 FLuc)
NS(=O)(=O)c1cccc(NC(=O)c2cc3ccccc3o2)c1	SW480 rereplic 18µM, ELG1 DNA repair inconclusive
Cn1cccc1-c1cc(C(=O)N/N=C/C=C/c2ccccc2)[nH]n1	RORgamma inh 5.01µM, Gal4-VP16 FLuc inconclusive
COC(=O)c1sccc1S(=O)(=O)NCc1ccc(S(N)(=O)=O)cc1	none
S=C(Nc1ccccc1)Nc1ccccc1Br	RORgamma inh inconclusive
CCC(C)(C)n1nnnc1C(c1ccc(C)cc1)N1CCCC1 (centres undefined)	SW480 rereplic 23.1µM, MCF10A rereplic inconclusive
NNC(=O)c1[nH]c2ccc(Br)cc2c1-c1ccccc1	SW480 rereplic inconclusive, ELG1 DNA repair inconclusive, MCF10A rereplic inconclusive
Cc1ccc(S(=O)(=O)NCC2NCCc3ccccc32)cc1 (centres undefined)	RORgamma inh 18µM
Cc1nn(C)c(Cl)c1C(=O)NCC(=O)NCc1ccccc1	none
Cc1onc(-c2ccccc2)c1C(=O)NNC(=S)NC(=O)/C=C/c1ccccc1	SW480 rereplic inconclusive, RORgamma inh 5.6µM, MCF10A rereplic inconclusive, Gal4-VP16 FLuc inconclusive
